Test results reported in PubChem BioAssay (EPA / NIEHS).
Results filed as inconclusive are left out. The source made the active and inactive calls. Rule for the calls, unless noted: active = hit-call score of the fitted dose curve at least 0.9, where 1 is the maximum; inactive = score below 0.9.

Legend:
[1] = CCTE_Mundy_HCI_Cortical_NOG_NeuriteLength: CCTE's Neurite Outgrowth Assay in rat cortical cells for Neurite Length, Mundy Lab (AID 2284213);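 note: neurites imaged about 48 to 50 h after chemical exposure began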
Outline: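 First, rat primary cortical cells were plated and, 2 h later, given test chemical as a 1/10 dilution. Finally, βIII-tubulin immunostaining enabled automated imaging of neurite length.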

[2] = CCTE_Mundy_HCI_Cortical_Synap_Neur_Matur_NeuriteLength: CCTE's Synaptogenesis and Neurite Maturation Assay in rat cortical cells for Neurite Length, Mundy Lab (AID 2284214)
Outline: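 DMSO-normalised neurite length, from high-content imaging of anti-MAP2-stained rat cortical cells fixed at DIV 12. Glia were suppressed with AraC (DIV 5) before chemical exposure from DIV 7.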

[3] = CCTE_Mundy_HCI_Cortical_Synap_Neur_Matur_SynapseCount: CCTE's Synaptogenesis and Neurite Maturation Assay in rat cortical cells for Synapse Count, Mundy Lab (AID 2284218)
Outline: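 Endpoint: synapses/neuron by HCI (synaptophysin puncta on MAP2-labelled neurites, Hoechst nuclei). Rat primary cortical cells, AraC DIV 5, dosed DIV 7, fixed DIV 12; DMSO negative control.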

[4] = CCTE_Mundy_HCI_Cortical_Synap_Neur_Matur_NeuriteCount: CCTE's Synaptogenesis and Neurite Maturation Assay in rat cortical cells for Neurite Count, Mundy Lab (AID 2284222)
Outline: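 Primary rat cortical cells were plated, treated with AraC at DIV 5, then exposed to chemicals from DIV 7 through DIV 12. After fixation and immunostaining for MAP2 and synaptophysin, imaging quantified neurites, with DMSO as the negative control.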

[5] = CCTE_Mundy_HCI_Cortical_Synap_Neur_Matur_CellBodySpotCount: CCTE's Synaptogenesis and Neurite Maturation Assay in rat cortical cells for Cell Body Spot Count, Mundy Lab (AID 2284223)
Outline: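 Primary rat cortical cultures, AraC added at DIV 5; dosed DIV 7 through DIV 12 […]. Fixed, stained for MAP2 and synaptophysin with Hoechst; cell body-associated synaptophysin puncta per neuron counted by high-content imaging, loss vs DMSO.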

[6] = CCTE_Mundy_HCI_hNP1_Pro_ResponderAvgInten: CCTE's Proliferation Assay in human neuroprogenitor cells, Mundy Lab (AID 2284224; active = hit-call score of the fitted dose curve at least 0.9, where 1 is the maximum;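 note: human neural progenitor cells hNP1 derived from WA09 embryonic stem cells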)
Outline: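 Proliferation was scored as BrdU labelling intensity in human neural progenitors derived from WA09 embryonic cells, measured 26.25 hours after chemical dosing. Activity was fitted relative to DMSO.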

[7] = UKN2_HCS_IMR90_cell_viability: Viability Assessment in the University of Konstanz (UKN) Leist Lab Neural Crest Cell Migration Assay in human induced IMR90 Pluripotent Stem Cells (UKN2) (AID 2284233);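 note: cells exposed to compound for 24 h after a 24 h migration phase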
Outline: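 After calcein-AM/Hoechst staining, viability is quantified by high-content fluorescence imaging, relative to DMSO, in iPSC (IMR90)-derived neural crest cells. Exposure lasts 24 h, starting after a 24 h migration period on PLO/laminin/fibronectin coating.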

[8] = CCTE_Mundy_HCI_Cortical_NOG_NeuronCount: CCTE's Neurite Outgrowth Assay in rat cortical cells for Neuron Count, Mundy Lab (AID 2284236; active = hit-call score of the fitted dose curve at least 0.9, where 1 is the maximum;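 note: neurons counted by imaging betaIII-tubulin and Hoechst stained cortical cells; cells exposed to compound for about 48 hours before fixation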)
Outline: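 Read-out: neuron number by high-content imaging of betaIII-tubulin (Alexa Fluor-488) and Hoechst-labelled rat primary cortical cells.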

[9] = CCTE_Mundy_HCI_Cortical_NOG_BPCount: CCTE's Neurite Outgrowth Assay in rat cortical cells for Branch Point Count, Mundy Lab (AID 2284237);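 note: branch points counted about two days after chemical exposure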
Outline: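 Measured 50.33 h after dosing, this morphology endpoint uses rat primary cortical cultures labelled for betaIII-tubulin. Branch points are quantified by high-content imaging, with DMSO as negative control and baseline.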

[10] = CCTE_Mundy_HCI_hNP1_Casp3_7: CCTE's Caspase-Glo 3/7 Assay in human neuroprogenitor cells for Apoptosis, Mundy Lab (AID 2284240)
Outline: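 Apoptosis is scored by activated caspase-3/7 luminescence in WA09-derived neural progenitor cells, measured 26.5 h after chemical dosing. Values represent gain of signal relative to DMSO vehicle.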

[11] = CCTE_Mundy_HCI_Cortical_Synap_Neur_Matur_NeuronCount: CCTE's Synaptogenesis and Neurite Maturation Assay in rat cortical cells for Neuron Count, Mundy Lab (AID 2284242; active = hit-call score of the fitted dose curve at least 0.9, where 1 is the maximum;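 note: hits reduce neuron count versus DMSO baseline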)
Outline: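 Measured at DIV 12: fluorescently labelled neurons (Hoechst nuclei, MAP2) in rat primary cortical cultures, counted by high-content imaging. AraC suppressed glia from DIV 5; DMSO served as negative control.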

[12] = IUF_NPC2a_radial_glia_migration_120hr: Leibniz Research Institute for Environmental Medicine (IUF) 120-hour Neural Progenitor Cell Migration Assay for Radial Glia Migration (NPC2a) (AID 2284298)
Outline: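 Human fetal-cortex neural progenitor spheres (0.3 mm) plated on poly-D-lysine/laminin in N2 differentiation medium, exposed 120 h at 37C with half-medium renewal at day 3. Radial glia migration distance (um) measured from Hoechst-stained nuclei images; DMSO baseline.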

[13] = IUF_NPC2a_radial_glia_migration_72hr: Leibniz Research Institute for Environmental Medicine (IUF) 72-hour Neural Progenitor Cell Migration Assay for Radial Glia Migration (NPC2a) (AID 2284299)
Outline: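 Spheres of human primary neural progenitors migrate on poly-D-lysine/laminin under compound exposure at 37C, 5% CO2. The 72 h radial glia migration distance comes from brightfield images, measured manually.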

[14] = IUF_NPC3_neuronal_differentiation_120hr: Leibniz Research Institute for Environmental Medicine (IUF) 120-hour Neuronal Differentiation Assay (NPC3) (AID 2284301)
Outline: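 Value is percent TUBB3-positive neurons among Hoechst-stained nuclei in the migration area, scored by trained CNN after 120 h differentiation. Primary hNPC spheres on poly-D-lysine/laminin, N2 medium, continuous dosing from day 0, half-refeed day 3; DMSO reference.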

[15] = IUF_NPC4_neurite_length_120hr: Leibniz Research Institute for Environmental Medicine (IUF) 120-hour Neuronal Morphology Assay for Neurite Length (NPC4) (AID 2284302)
Outline: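 Neurite length, the mean in um across TUBB3-stained neurons, is derived by skeletonization of high-content images after 120 h differentiation. Compound exposure, 7 concentrations plus solvent control, ran from plating of hNPC spheres on poly-D-lysine/laminin, with medium half-replaced on day 3.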

[16] = IUF_NPC5_oligodendrocyte_differentiation_120hr: Leibniz Research Institute for Environmental Medicine (IUF) 120-hour Oligodendrocyte Differentiation Assay (NPC5) (AID 2284304; active = hit-call score of the fitted dose curve at least 0.9, where 1 is the maximum;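 note: primary human fetal neural progenitor spheres plated to migrate and differentiate; share of O4-positive cells among Hoechst nuclei found by CNN image analysis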)
Outline: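 Human fetal neural progenitor spheres (0.3 mm) plated on poly-D-lysine/laminin in N2 differentiation medium and exposed for 120 h at 7 concentrations, with half-medium renewal at day 3. O4-positive cells identified by CNN, expressed as percent of Hoechst nuclei.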

[17] = IUF_NPC4_neurite_area_120hr: Leibniz Research Institute for Environmental Medicine (IUF) 120-hour Neuronal Morphology Assay for Neurite Area (NPC4) (AID 2284305; active = hit-call score of the fitted dose curve at least 0.9, where 1 is the maximum)
Outline: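 Neurite area (pixels, nuclei excluded) of TUBB3-positive neurons from hNPC spheres differentiating 5 days under continuous exposure at 37 C, 5% CO2. High-content imaging; loss of signal versus DMSO control across 7 concentrations.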

[18] = IUF_NPC2-5_cytotoxicity_120hr: Cytotoxicity Assessment at 120 hours in the Leibniz Research Institute for Environmental Medicine (IUF) Neural Progenitor Cell Migration and Differentiation Assay (NPC2-5) (AID 2284307; active = hit-call score of the fitted dose curve at least 0.9, where 1 is the maximum)
Outline: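 Human fetal (GW 16-19) neural progenitor spheres (0.3 mm) plated on poly-D-lysine/laminin in N2 differentiation medium, exposed 120 h with half-medium renewal at day 3; 7 concentrations plus solvent control, DMSO ≤0.1%. LDH release in supernatant read by resorufin fluorescence.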

[19] = IUF_NPC2-5_cell_number_120hr: Cell Number Assessment at 120 hours in the Leibniz Research Institute for Environmental Medicine (IUF) Neural Progenitor Cell Migration and Differentiation Assay (NPC2-5) (AID 2284308);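 note: count of Hoechst-stained nuclei in migration zone around plated human neural progenitor spheres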
Outline: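 Human fetal neural progenitor spheres (0.3 mm) plated on poly-D-lysine/laminin in N2 differentiation medium, exposed five days across 7 concentrations with half-medium refresh at day 3. Hoechst-positive nuclei counted in migration area at 120 h, relative to DMSO.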

[20] = IUF_NPC2-5_viability_120hr: Viability Assessment at 120 hours in the Leibniz Research Institute for Environmental Medicine (IUF) Neural Progenitor Cell Migration and Differentiation Assay (NPC2-5) (AID 2284312)
Outline: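 Alamar blue resorufin fluorescence read after 5 days of differentiation, with compound present from day 0 and replenished at day 3. Primary hNPC spheres on laminin-coated plates, 37C; seven concentrations plus solvent control, fitted against DMSO.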

[21] = IUF_NPC1_cytotoxicity_72hr: Cytotoxicity Assessment at 72 hours in the Leibniz Research Institute for Environmental Medicine (IUF) Neural Progenitor Cell Proliferation Assay (NPC1) (AID 2284332; active = hit-call score of the fitted dose curve at least 0.9, where 1 is the maximum;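 note: rising LDH signal means more cytotoxicity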)
Outline: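 Readout is fluorescence from LDH-dependent resazurin conversion, sampled from culture medium after compound contact lasting 72 h. Each well holds one 0.25-0.35 mm human progenitor sphere kept at 37C, 5% CO2 with EGF and FGF.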

[22] = CCTE_Mundy_HCI_iCellGluta_NOG_NeuronCount: CCTE's Neurite Outgrowth Assay in iCellGluta cells for Neuron Count, Mundy Lab (AID 2284340; active = hit-call score of the fitted dose curve at least 0.9, where 1 is the maximum;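 note: cells fixed about 48 h after compound addition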)
Outline: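 Neuron count read by automated high-content imaging of Hoechst 33342 and betaIII-tubulin/Alexa Fluor-488 labelling in human iPSC glutamatergic neurons. Activity fitted relative to DMSO.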

[23] = CCTE_Mundy_HCI_iCellGluta_NOG_NeuriteCount: CCTE's Neurite Outgrowth Assay in iCellGluta cells for Neurite Count, Mundy Lab (AID 2284342; active = hit-call score of the fitted dose curve at least 0.9, where 1 is the maximum;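 note: chemical exposure about 48 hours starting 2 hours after plating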)

Measured: AC50

CC1(C)C(C=C(Cl)Cl)C1C(=O)O[C@H](C#N)c1cccc(Oc2ccccc2)c1 (stereo partly drawn)
active: [1] 82 µM | [2] 11 µM | [3] 10.9 µM | [4] 12.3 µM | [5] 12 µM | [6] 23.3 µM | [9] 80 µM | [10] 29.3 µM | [11] 10.1 µM | [14] 0.851 µM | [16] 1.32 µM
inactive: all other assays above
